Results: paper PMC4336329 (PLoS ONE, 2015)
Out of some 310,000 compounds screened, about 14,000 (4.5%) showed an effect of 50% or more. Effects have a minus sign here. The full list was thinned out, with strong results kept by preference.

Biological target: human ether-à-go-go-related gene (hERG) potassium channel (human, UniProt Q12809)
Assay: primary screen, population patch clamp on CHO cells stably expressing hERG; higher = less effect of the substance
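Further: peak tail current of the secondary pulse compared with the same well before compound.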

Chain of human ether-à-go-go-related gene (hERG) potassium channel (Q12809 whole entry, looked up): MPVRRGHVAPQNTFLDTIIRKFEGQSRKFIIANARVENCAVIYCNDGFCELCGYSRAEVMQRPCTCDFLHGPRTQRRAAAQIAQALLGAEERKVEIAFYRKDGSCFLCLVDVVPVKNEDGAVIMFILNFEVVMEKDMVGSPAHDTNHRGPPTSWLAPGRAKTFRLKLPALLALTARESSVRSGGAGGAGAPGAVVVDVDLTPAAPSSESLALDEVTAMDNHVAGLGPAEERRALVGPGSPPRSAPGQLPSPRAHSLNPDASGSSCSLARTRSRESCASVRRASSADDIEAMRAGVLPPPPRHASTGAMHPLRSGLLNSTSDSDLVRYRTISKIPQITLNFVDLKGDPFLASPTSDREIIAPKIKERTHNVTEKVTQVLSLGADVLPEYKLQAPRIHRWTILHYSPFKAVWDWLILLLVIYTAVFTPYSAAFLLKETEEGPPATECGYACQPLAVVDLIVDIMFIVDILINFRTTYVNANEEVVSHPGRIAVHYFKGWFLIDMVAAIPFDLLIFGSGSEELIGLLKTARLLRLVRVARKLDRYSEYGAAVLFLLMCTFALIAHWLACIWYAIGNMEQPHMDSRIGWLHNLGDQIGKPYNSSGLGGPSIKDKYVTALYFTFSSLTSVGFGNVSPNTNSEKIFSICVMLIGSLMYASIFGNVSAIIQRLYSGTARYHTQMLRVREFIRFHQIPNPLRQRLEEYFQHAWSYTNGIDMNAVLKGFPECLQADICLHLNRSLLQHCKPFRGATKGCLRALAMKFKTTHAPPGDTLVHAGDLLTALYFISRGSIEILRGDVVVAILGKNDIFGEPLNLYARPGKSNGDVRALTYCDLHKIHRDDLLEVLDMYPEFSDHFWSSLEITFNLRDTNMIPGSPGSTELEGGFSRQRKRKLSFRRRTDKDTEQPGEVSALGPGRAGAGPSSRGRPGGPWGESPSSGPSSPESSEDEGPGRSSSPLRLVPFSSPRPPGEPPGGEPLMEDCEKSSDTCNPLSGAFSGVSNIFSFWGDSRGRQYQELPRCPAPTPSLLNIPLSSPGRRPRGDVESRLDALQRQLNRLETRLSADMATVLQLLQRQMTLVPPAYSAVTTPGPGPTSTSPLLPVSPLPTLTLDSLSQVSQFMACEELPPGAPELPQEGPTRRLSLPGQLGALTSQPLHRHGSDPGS

Question: For `NC(=O)C1CCCN(C(=O)c2ccc3nc(Cc4cccc(Cl)c4)oc3c2)C1` (stereo not drawn), which “hERG current change (%, negative = inhibition) at 10uM” value is on record?
Answer: Its value is -11.5%.

Question: Which “hERG current change (%, negative = inhibition) at 10uM” value does the source give for `CCC(C)(C)c1ccc(OCCCC[n+]2ccccc2)c(C(C)(C)CC)c1.[Br-]` here?
Answer: The value was -67.2%.

Question: `Cc1c(NC(=O)COC(=O)/C=C/c2cccc(Cl)c2)c(=O)n(-c2ccccc2)n1C` was tested. Which “hERG current change (%, negative = inhibition) at 10uM” value did it give?
Answer: The value was -58.7%.

Question: How did the “hERG current change (%, negative = inhibition) at 10uM” value turn out when `COc1ccc(S(=O)(=O)N2CCC(c3nc4ccccc4[nH]3)CC2)cc1` was run?
Answer: The value was 10.3%.

Question: With `CCCSc1nnc2n(-c3ccccc3OC)c(=O)c3c4c(sc3n12)CCC4` as the compound, how does the “hERG current change (%, negative = inhibition) at 10uM” value read?
Answer: The value was -56.8%.

Question: `CCOc1ccc(S(=O)(=O)NCCC(=O)NCC2(N3CCCCC3)CCCCC2)cc1` was tested. Which “hERG current change (%, negative = inhibition) at 10uM” value did it give?
Answer: Its value is -33.2%.

Question: `CC(CCc1ccccc1)N1CCN(C)CC1` (stereo not drawn) was tested. Which “hERG current change (%, negative = inhibition) at 10uM” value did it give?
Answer: The value was -20.4%.

Question: Which “hERG current change (%, negative = inhibition) at 10uM” value does the source give for `O=C(COc1ccc([N+](=O)[O-])cc1)N1CCc2ccccc2C1` here?
Answer: Its value is -54.5%.

Question: For `O=C(Cc1cccc2ccccc12)NC(NC(=S)Nc1ccccc1Cl)C(Cl)(Cl)Cl` (stereo not drawn), which “hERG current change (%, negative = inhibition) at 10uM” value is on record?
Answer: The value was 11.7%.

Question: For `Cc1ccc(C(=O)N2CCCC2)cc1S(=O)(=O)N1CCOCC1`, which “hERG current change (%, negative = inhibition) at 10uM” value is on record?
Answer: The value was 1.43%.

Question: `CCCCN(CC)CCCNC(=O)c1ccc(CS(=O)(=O)c2ccccc2C)o1` was tested. Which “hERG current change (%, negative = inhibition) at 10uM” value did it give?
Answer: Its value is -35.2%.

Question: How did the “hERG current change (%, negative = inhibition) at 10uM” value turn out when `CCOC(=O)Nc1sc2c(c1C(N)=O)CCC(C)C2` (stereo not drawn) was run?
Answer: The value was 16.4%.

Question: With `CN1CCN(C(CNS(=O)(=O)c2ccc(F)cc2)c2cccnc2)CC1` (stereo not drawn) as the compound, how does the “hERG current change (%, negative = inhibition) at 10uM” value read?
Answer: The value was -7.43%.

Question: With `Cc1nn(C)c(Cl)c1CN1CCCC(CCC(=O)NCc2ccccc2F)C1` (stereo not drawn) as the compound, how does the “hERG current change (%, negative = inhibition) at 10uM” value read?
Answer: Its value is -27%.

Question: With `CC(C)CCn1c(=O)c2ccccc2n2c(=S)[nH]nc12` as the compound, how does the “hERG current change (%, negative = inhibition) at 10uM” value read?
Answer: Its value is 18.2%.

Question: Which “hERG current change (%, negative = inhibition) at 10uM” value does the source give for `Nn1c(N2CCCCC2)nc2ccccc21` here?
Answer: Its value is 6.16%.

Question: With `Cc1cc(Cl)nc(Cl)c1C(=O)NC(=O)NCCC(C)C` as the compound, how does the “hERG current change (%, negative = inhibition) at 10uM” value read?
Answer: Its value is 6.83%.

Question: `Cc1c(C)n(CC(O)CNc2ccccc2)c2ccccc12.O=C(O)C(=O)O` (stereo not drawn) was tested. Which “hERG current change (%, negative = inhibition) at 10uM” value did it give?
Answer: Its value is 23.1%.

Question: With `OCCC1CN(Cc2cccc(OC3CCCC3)c2)CCN1Cc1ccsc1` (stereo not drawn) as the compound, how does the “hERG current change (%, negative = inhibition) at 10uM” value read?
Answer: The value was -70%.

Question: Which “hERG current change (%, negative = inhibition) at 10uM” value does the source give for `COc1ccccc1C(=O)NCCNc1nc2cc(C)cc(C)c2cc1C#N` here?
Answer: Its value is 13.3%.

Question: How did the “hERG current change (%, negative = inhibition) at 10uM” value turn out when `CC[C@@H](CCC=C(C)C)C(=O)N(Cc1ccccc1)c1ccccc1` was run?
Answer: Its value is 3.94%.

Question: With `CCOc1ccccc1N1CCN(Cc2cnc(-c3ccccc3)[nH]2)CC1` as the compound, how does the “hERG current change (%, negative = inhibition) at 10uM” value read?
Answer: Its value is -40.6%.

Question: How did the “hERG current change (%, negative = inhibition) at 10uM” value turn out when `Cc1cc(C(=O)NCCCOC(C)C)c2ccccc2n1` was run?
Answer: The value was -7.22%.

Question: Which “hERG current change (%, negative = inhibition) at 10uM” value does the source give for `O=C(O)c1ccc2c(c1)SC1=NS(=O)(=O)CCN12` here?
Answer: The value was 8.48%.

Question: For `COc1ccc(C(=O)N2CCC(C(=O)Nc3ccc4c(c3)OCO4)CC2)cc1`, which “hERG current change (%, negative = inhibition) at 10uM” value is on record?
Answer: Its value is -79.9%.

Question: `COc1ccc(C(CC(=O)O)NC(=O)COc2ccc(C)cc2)cc1OC` (stereo not drawn) was tested. Which “hERG current change (%, negative = inhibition) at 10uM” value did it give?
Answer: Its value is 15.2%.

Question: Which “hERG current change (%, negative = inhibition) at 10uM” value does the source give for `COc1ccc(NC(=O)c2ccc(-c3ccc([N+](=O)[O-])cc3)o2)cc1OC` here?
Answer: The value was -64.9%.

Question: Which “hERG current change (%, negative = inhibition) at 10uM” value does the source give for `CCc1ccc(CNCc2cccs2)cc1.Cl` here?
Answer: The value was -22.9%.

Question: With `COc1cc2c(cc1OC)CN(C(=O)c1ccc(OC)c([N+](=O)[O-])c1)CC2` as the compound, how does the “hERG current change (%, negative = inhibition) at 10uM” value read?
Answer: Its value is 4.43%.

Question: For `Cn1cc(CN2CCN(CCO)CC2)c(-c2ccc(Oc3ccccc3)cc2)n1`, which “hERG current change (%, negative = inhibition) at 10uM” value is on record?
Answer: Its value is -32.3%.

Question: `O=C(NCc1ccccc1Cl)c1ccc2c(c1)SC1=NS(=O)(=O)CCN12` was tested. Which “hERG current change (%, negative = inhibition) at 10uM” value did it give?
Answer: Its value is -7.44%.

Question: Which “hERG current change (%, negative = inhibition) at 10uM” value does the source give for `COc1ccc(/C=C/C(=O)NC(=S)NN2CCCCC2c2cccnc2)cc1OC` (stereo not drawn) here?
Answer: The value was 3.25%.

Question: Which “hERG current change (%, negative = inhibition) at 10uM” value does the source give for `Cc1c(CC(=O)O)c(=O)oc2cc(OCc3nn[nH]n3)ccc12` here?
Answer: The value was -0.585%.

Question: For `OC(COc1ccccc1)CN1CCCCCC1` (stereo not drawn), which “hERG current change (%, negative = inhibition) at 10uM” value is on record?
Answer: Its value is -4.43%.

Question: Which “hERG current change (%, negative = inhibition) at 10uM” value does the source give for `S=C(Nc1ccc(Cl)cc1Cl)N1CCOCC1` here?
Answer: Its value is 11.1%.

Question: For `O=C(Nc1ccc(SC(F)F)cc1)C1CC(=O)N(Cc2ccccc2)C1` (stereo not drawn), which “hERG current change (%, negative = inhibition) at 10uM” value is on record?
Answer: Its value is -48%.

Question: For `CC(C)(C)NC(=O)COC(=O)CCC(=O)c1ccc(F)cc1`, which “hERG current change (%, negative = inhibition) at 10uM” value is on record?
Answer: The value was 12%.

Question: `O=C(NCCCN1CCc2ccccc2C1)Nc1ccc(Cl)cc1` was tested. Which “hERG current change (%, negative = inhibition) at 10uM” value did it give?
Answer: Its value is -65.5%.

Question: With `O=[N+]([O-])c1ccc(OCCOCCOc2ccc([N+](=O)[O-])cc2)cc1` as the compound, how does the “hERG current change (%, negative = inhibition) at 10uM” value read?
Answer: The value was -16.6%.

Question: `COc1cccc(C(=O)N2CCN(C(=O)c3cccc(F)c3)CC2)c1` was tested. Which “hERG current change (%, negative = inhibition) at 10uM” value did it give?
Answer: Its value is -0.0938%.

Question: `O=[N+]([O-])c1cccc(N(CC(O)CN2CCCC2)S(=O)(=O)c2ccccc2)c1` (stereo not drawn) was tested. Which “hERG current change (%, negative = inhibition) at 10uM” value did it give?
Answer: The value was -62.4%.

Question: How did the “hERG current change (%, negative = inhibition) at 10uM” value turn out when `O=C1CC(N2CCN(C(c3ccccc3)c3ccccc3)CC2)C(=O)N1` (stereo not drawn) was run?
Answer: Its value is -0.687%.

Question: `O=C1CC(Cc2ccc(Cl)cc2)C(=O)N1c1ccccn1` (stereo not drawn) was tested. Which “hERG current change (%, negative = inhibition) at 10uM” value did it give?
Answer: The value was 1.83%.

Question: With `CS/C(=N/S(=O)(=O)c1ccc(C)cc1)c1ccccc1` as the compound, how does the “hERG current change (%, negative = inhibition) at 10uM” value read?
Answer: The value was -3.56%.

Question: How did the “hERG current change (%, negative = inhibition) at 10uM” value turn out when `O=C(Cn1cc(SCc2ccc(F)cc2)c2ccccc21)N1CCOCC1` was run?
Answer: Its value is -29.9%.

Question: `O=C(Nc1ccccc1)N1CCC(O)(c2cccc(C(F)(F)F)c2)CC1` was tested. Which “hERG current change (%, negative = inhibition) at 10uM” value did it give?
Answer: Its value is -6.72%.

Question: `CCc1ccc(OCC(=O)N/N=C(\C)c2ccc3c(c2)OCCO3)cc1` was tested. Which “hERG current change (%, negative = inhibition) at 10uM” value did it give?
Answer: Its value is -21.5%.

Question: How did the “hERG current change (%, negative = inhibition) at 10uM” value turn out when `COC(=O)c1sccc1NC(=O)c1csc2c1CCCC2` was run?
Answer: The value was -10.9%.

Question: For `CC(C)(C)OC(=O)N1CCC(CNC(=O)c2cccs2)CC1`, which “hERG current change (%, negative = inhibition) at 10uM” value is on record?
Answer: Its value is 10.9%.

Question: Which “hERG current change (%, negative = inhibition) at 10uM” value does the source give for `COCCCn1c(=N)c(C(=O)NCc2ccc3c(c2)OCO3)cc2c(=O)n3ccccc3nc21` here?
Answer: The value was -83.5%.

Question: `O=C(Nc1cccc(-c2cscn2)c1)C1CCN(Cc2ccsc2)CC1` was tested. Which “hERG current change (%, negative = inhibition) at 10uM” value did it give?
Answer: Its value is -65%.

Question: With `Cc1cc(C)n(-c2ncc(-c3ccccc3)nn2)n1` as the compound, how does the “hERG current change (%, negative = inhibition) at 10uM” value read?
Answer: Its value is -36.4%.

Question: For `CCn1ccnc1CN(C)C(=O)C1CCC(=O)N(Cc2cccc(C(F)(F)F)c2)C1` (stereo not drawn), which “hERG current change (%, negative = inhibition) at 10uM” value is on record?
Answer: The value was -22.8%.

Question: For `CCOC(=O)C1=C(C)NC(C)=C(C(=O)OCC)C1C(=O)OCC(=O)N1CCc2ccccc21`, which “hERG current change (%, negative = inhibition) at 10uM” value is on record?
Answer: Its value is -1.82%.
